We go through 13 compounds from PubChem BioAssay (NCI).

Common to all, as to assay: NCI-60 one-dose screen, 48 h (100 = growth as untreated, 0 = no growth, -100 = all killed)
What all share (details): 10 µM unless noted

Test [1] has as its system HCT-15 colon.
Test [2] relates to HT29 colon.
In test [3] the test system is SNB-75 CNS.
In test [4] the test system is SNB-19 CNS.
The test system of test [5] is U251 CNS.
Test [6] concerns PC-3 prostate.
For test [7], the system named is SK-MEL-5 melanoma.
In test [8] the test system is UACC-62 melanoma.
Test [9] deals with LOX IMVI melanoma.
The test system of test [10] is SK-MEL-28 melanoma.

“And” between values parts separate entries of the source, which are not always exact repeats. Equal entries are not always repeated. The panel holds about 83,000 compounds, 20% with a hit somewhere; the sample as a whole holds those more often.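 Treatment: one concentration, 48 hours, 96-well format. Scoring: percent growth, with anything below 10 considered active.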 A number with no mark means an inactive call. The source made the active and inactive calls.

Consider `CC(C)CCC1C(=O)NC(=O)NC1=O`, for which the growth in [1] is 101%; in [2], 98.4%; in test [3], 104%; in [4], 115%; in test [5], 97.6%; in test [6], 98%. Besides, the growth was 103% in test [7], 96.7% in [8], 104% in test [9] and 101% in [10].
For `O=c1c2ccccc2nc(-c2ccccc2Cl)n1-c1nnc(C(F)(F)F)s1`, the growth in test [1] was 21.1%; in test [2] it was 30.3%; in test [3] it was 53.9%; in test [4], 33.2%; in test [5] it was 16.6%; in test [6], 20%. Further, the growth is 9.47% (active) in [7], 10.3% in test [8], 31.3% in test [9] and 30.2% in test [10].
Regarding `O=[N+]([O-])c1ccc2scc3c4ccccc4nc-3c2c1`, the growth in test [1] is -36.7% (active); in [2] it was -47% (active); in [3] it was -42% (active); in [4] it was 46.7%; in test [5] it was -92.4% (active); in test [6], -53.4% (active). For the same compound, the growth in [7] is 8.28% (active); in test [8] it was -61% (active); in test [9], -87.1% (active); in test [10], -56.1% (active).
Consider `CC/C(Cc1ccccc1)=C(\c1ccc(OCCN2CCCC2)cc1)c1ccc(OC(=O)NCc2ccccc2)cc1`, for which the growth in [1] was -11.5% (active); in test [2], -42.1% (active); in test [3], 57.7%; in test [4], 54.9%; in test [5] it was 12.5%; in test [6], 47.8%. Moreover, the growth in test [7] is 19.3%; in [8] it was -45.4% (active); in [9], 49.3%; in test [10], -60.3% (active).
Take `C[N+]1(CC#CC[N+]2(C)CCCC2)CCCC1`: the growth was 103% in test [1]; 101% in [2]; 88.4% in test [3]; 104% in test [4]; 107% in test [5]; 92.7% in [6]. Besides, the growth is 101% in test [7], 99.9% in test [8], 93.6% in test [9] and 111% in test [10].
With `Oc1ccccc1C=NCCN=Cc1ccccc1O`, the growth was 104% in [1]; 108% in [2]; 97.6% in test [3]; 98% in test [4]; 91.6% in [5]; 95.1% in test [6]. The results for the growth in [7], in [8] and in test [10] were 99.5%, 98.8% and 103%, respectively.
Regarding `O=C1C=C(N2CC2)c2ccccc2C1=O`, the growth is 79.6% in [1]; 73.4% in test [2]; 90.2% in [3]; 82.7% in test [4]; 65.3% in test [5]; 44.3% in test [6]. Besides, the figures for the growth in test [7], in test [8] and in [10] were 59.7%, 97.8% and 111%, respectively.
On to `O=C(O)c1ccc(=O)[nH]c1`, for which the growth is 97.5% and 103% in test [1]; 109% and 97.7% in test [2]; 101% and 91.6% in [3]; 94.4% and 102% in test [4]; 97.5% and 91% in test [5]; 103% and 90.1% in [6]. The growth in test [7] is 101% and 100%; in test [8] it was 88.7% and 98.6%; in [10], 106% and 110%.
On to `CN(C)[C@@H]1C(=O)C(C(N)=O)=C(O)[C@@]2(O)C(=O)C3=C(O)c4c(O)ccc(Cl)c4[C@@](C)(O)[C@H]3C[C@@H]12`, for which the growth is 89.6% and 105% in [1]; 85.2% and 109% in [2]; 87.2% and 84.1% in test [3]; 98.4% and 97.9% in test [4]; 89.9% and 103% in test [5]; 81.6% in test [6]. Moreover, the growth was 98.9% and 100% in test [7]; 72.9% and 89.5% in test [8]; 109% and 112% in [10].
On to `O=[N+]([O-])c1ccc(P(=O)(O)O)cc1`, for which the growth in [1] was 103%; in [2], 100%; in test [3], 80.2%; in test [4], 108%; in test [5] it was 96.2%; in [6], 91.3%. Also, the results for the growth in [7], in [8] and in test [10] were 109%, 105% and 109%, respectively.
Turning to `C=CCOC(=O)C(Br)CC` (configuration not stated), the growth was 108% in test [1]; 110% in test [2]; 97.1% in test [3]; 109% in test [4]; 101% in test [5]; 95% in [6]. The growth in test [7] was 99.3%; in [8] it was 98.8%; in [10] it was 110%.
`O=[N+]([O-])c1cc(Cl)c(Cl)cc1Cl`: the growth in test [1] is 104% and 108%; in test [2], 124% and 111%; in test [3], 93.8% and 121%; in test [4] it was 101% and 131%; in test [5] it was 93.4% and 102%; in test [6] it was 96.1% and 102%. The growth in [7] is 123% and 105%; in test [8] it was 91.4% and 115%; in test [10], 115% and 124%.
Regarding `C[N+]1(C)CCCC1c1cccnc1` (configuration not stated), the growth was 104% in test [1]; 102% in test [2]; 98% in test [3]; 105% in [4]; 94% in [5]; 97.6% in [6]. Besides, the results for the growth in [7], in test [8] and in [10] were 95.4%, 102% and 114%, respectively.
